Compound activity as filed in PubChem.
NPR1 activator = GC-A stimulated cGMP production enhancers – HEK293 GC-A cells, cGMP TR-FRET, EC30 ANP, primary screen; Atrial natriuretic peptide receptor 1 (Homo sapiens), P16066; 0% at EC30 ANP, 100% saturating ANP; 0.14% of 370,000 active; activation, % at 10 µM; in the data active means activation above about 40%
NadD inh = inhibitors of S. aureus NadD, primary screen, biochemical, colorimetric, uHTS; 0.78% of 360,000 active; inhibition, % at 20 µM; purified NadD enzyme, colorimetric absorbance read-out; Nicotinate-nucleotide adenylyltransferase NadD (Staphylococcus aureus N315); in the data active means inhibition above about 26%
NPR2 activator = human GC-B receptor activators, primary screen, HEK293 GC-B cells, cGMP TR-FRET, EC30 CNP. Atrial natriuretic peptide receptor 2 (Homo sapiens), P20594. 0% at EC30 CNP, 100% saturating CNP. activation, % at 10 µM. 0.11% of 370,000 active. AID 1920062, 2024;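 active means activation at 10 µM reaching about 35% in either raw or pattern-adjusted values, limit read from the data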
Neddyl block = inhibitors of cullin neddylation, primary screen, biochemical, TR-FRET, uHTS, NAE and Ubc12 | 0.58% of 360,000 active | inhibition, % at 25 µM | NEDD8-conjugating enzyme Ubc12 (Homo sapiens) + NEDD8-activating enzyme E1 regulatory …; in the data active means inhibition above about 36%
NadD conf = inhibitors of S. aureus NadD, confirmation, biochemical, colorimetric, single concentration; inhibition, % at 20 µM; shares compounds with NadD inh; 13% of 2,000 active; AID 624309, 2012; purified S. aureus NadD, colorimetric enzyme assay; in the data active means inhibition mostly above about 42%, no sharp cut-off; inactive means mostly below about 42%
Numbers stand for hits; i = inactive; nt = not tested or not shown. Hits are enriched below; roughly 1.5% of the tested compounds scored in any of these assays.

SMILES | NPR1 activator | NadD inh | NPR2 activator | Neddyl block | NadD conf
COc1ccc2oc(C(=O)OCC(=O)N3CCC(C)CC3)c(C)c2c1 | i | i | i | nt | nt
COc1ccc(N/C=C2\C(=O)CCc3c2oc2cc(Cl)c(O)c(Cl)c32)cc1 | i | 44 | i | i | i
O=[N+]([O-])c1ccc(-c2nn(-c3ccccc3)cc2/C=N/n2c(-c3cccs3)n[nH]c2=S)cc1 | i | 43 | i | i | i
CC(C)C[C@@H](CN1CCC[C@H]1CN1C(=O)C(=O)NC[C@@H]1Cc1ccccc1)N1C[C@H](Cc2ccccc2)N(CC2CCCCC2)C(=O)C1=O | i | 33 | i | i | i
O=[N+]([O-])c1ccc(Cl)c(S(=O)(=O)Nc2cccc(-c3ccc(N4CCCC4)nn3)c2)c1 | i | 63 | i | i | 52
CCCC[C@H](CCCc1ccc(F)cc1)CCC(=O)N(c1ccccc1)c1ccccc1 | i | nt | i | nt | nt
Cc1ccc(-c2cc(C#N)c3n(c2=O)CCC3)cc1 | i | nt | i | nt | nt
Cc1ccc(Oc2ccc3c(c2)C(=O)N(c2ccc(S(=O)(=O)Nc4nccs4)cc2)C3=O)cc1 | i | 44.4 | i | i | i
O=C(c1ccc(-c2nnc(Nc3cccc(Cl)c3)c3ccccc23)cc1)N1C[C@H]2C[C@H](C1)c1cccc(=O)n1C2 | i | 28.0 | i | i | i
N#C/C(=C\c1ccc(-c2ccccc2[N+](=O)[O-])o1)C(=O)Nc1nc(-c2cccs2)cs1 | i | 34.0 | i | i | i
O=C(Cc1cccc2ccccc12)N/N=C/c1ccc(O)c([N+](=O)[O-])c1 | i | i | i | i | nt
COc1ccc(S[C@]2(C(=O)N3CCN(C(C)=O)CC3)CC(=O)N[C@@H]2c2ccc(OC)cc2)cc1 | i | nt | i | nt | nt
O=C(NC1CCCCN(Cc2cccc(Cl)c2)C1=O)c1ccc(-c2ccccc2)cc1 (configuration not stated) | i | nt | i | nt | nt
COC(=O)C1CN(Cc2cn(Cc3ccc(F)cc3)nn2)CCS(=O)(=O)N1Cc1ccc(OC)cc1 (configuration not stated) | i | nt | i | nt | nt
CCNc1nc(N)c([N+](=O)[O-])c(Nc2cccc(Cl)c2)n1 | i | nt | i | nt | nt
CN(c1ccc(NC(=O)CCc2c[nH]c3ccccc23)cc1)c1ccccn1 | i | nt | i | nt | nt
O=C(Nc1ccc([N+](=O)[O-])cc1)Nc1nc(-c2ccc(Cl)s2)cs1 | i | 51 | i | i | i
Nc1c(C(=O)N/N=C/c2ccccc2Cl)oc2nc(-c3ccccc3)cc(-c3ccco3)c12 | i | 31.2 | i | nt | i
O=C(Nc1nnc(S(=O)(=O)N2CCCCCC2)s1)c1ccc(Cl)cc1 | i | 31 | i | i | i
CCCn1c(C)cc(-c2csc(N)n2)c1C | i | i | i | i | nt
Cc1ccc(S(=O)(=O)NC(CCCNC(=O)OCc2ccccc2)C(=O)O)cc1 (configuration not stated) | i | nt | i | nt | nt
Nc1c(C(=O)NCc2ccco2)c2nc3ccccc3nc2n1CCc1ccc(F)cc1 | i | 38 | i | nt | i
CCOc1ccc(C(=O)Nc2ccc(N3CCCC3)cc2)cc1 | i | 35 | i | i | i
O=C(NC(=S)Nc1nc(-c2cccc([N+](=O)[O-])c2)cs1)c1cc(Cl)ccc1Cl | i | 30 | i | i | i
COc1cccc(-c2c(C(=O)N/N=C(\C)c3ccc(Cl)s3)nnn2-c2nonc2N)c1 | i | 32.3 | i | nt | i
SMILES | NPR1 activator | NadD inh | NPR2 activator | Neddyl block | NadD conf
COc1cc(-c2nc3cnccn3c2Nc2ccccc2)ccc1O | i | i | i | nt | nt
CC(C)=CCC/C(C)=C/CNC(=O)C[C@H]1C[C@H](C(=O)N2CCCCC2)[C@@]2(CCc3ccccc3)c3[nH]c4cc(-c5ccco5)ccc4c3CCN2C1=O | nt | 44 | nt | nt | i
COc1cccc(-c2cc(=O)[nH][nH]2)c1 | i | i | i | i | nt
O=[N+]([O-])c1ccc(N/N=C/c2sc(N3CCOCC3)nc2-c2ccccc2)c(S(=O)(=O)Nc2ccccc2Cl)c1 | i | 75 | i | i | i
Cc1nn(-c2ccccc2)c(C)c1/C=N/NC(=O)CSc1nc2ccccc2c(=O)n1-c1ccc(Br)cc1 | i | 30 | i | i | i
CCOc1ccc(N=Cc2c(O)c3ccccc3oc2=O)cc1 | i | i | i | i | nt
